Data reported in PubChem BioAssay (Tox21).
Inconclusive results are not listed. Calls of active or inactive are those of the source. Unless noted, calls follow the shape of the full dose curve.

Legend:
[1] = Nuclear factor erythroid 2-related factor 2/antioxidant responsive element (Nrf2/ARE) small molecule agonists: qHTS cell viability counter screen in human keratinocytes (AID 1919968; active = well fitted curve in the direction sought with a large enough effect in the repeat runs; an effect the other way counts as inactive or inconclusive; also: nearly all actives have a fitted effect of over 55% in size)
Procedure, shortened: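 Cytotoxicity was multiplexed with the Nrf2/ARE luciferase assay in the same wells. Stably transfected HaCaT keratinocytes were treated with test compounds for 23 h at 37 C. Cell viability was then measured by CellTiter-Fluor fluorescence.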

[2] = Nuclear factor erythroid 2-related factor 2/antioxidant responsive element (Nrf2/ARE) small molecule agonists: luciferase reporter gene qHTS assay in human keratinocytes (AID 1919969); also: nearly all actives have a fitted effect of over 35% in size
[3] = target: Gonadotropin-releasing hormone receptor (Homo sapiens) (UniProt P30968); test: Human gonadotropin-releasing hormone receptor (GnRHR) small molecule agonists, calcium flux assay in GnRHR-HEK293 cells (AID 1920063); also: nearly all actives have a fitted effect of over 35% in size
Procedure, shortened: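 Agonist activity was measured as intracellular calcium flux in HEK293 cells engineered to stably express human GnRHR. After dye loading for 1 hour at 37 C, compounds in DMSO were added and fluorescence was followed for 3 minutes.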

[4] = target: KiSS-1 receptor (Homo sapiens) (UniProt Q969F8); test: Human kisspeptin (KISS1R) small molecule agonists, calcium flux assay in KISS1R-HEK293 cells (AID 1920064; active = well fitted curve in the direction sought with a large enough effect in the repeat runs; an effect the other way counts as inactive or inconclusive)
Procedure, shortened: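 Agonist activity is monitored as intracellular calcium rise in engineered HEK293 cells carrying human KISS1R. Cells are dye-loaded for 1 h at 37 C before compound addition, and fluorescence is recorded for 3 min.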

[5] = G protein-coupled receptor (GPCR) small molecule agonists, calcium flux assay: HEK293 wild type cell line counter screen (AID 1920065)
Procedure, shortened: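 Seed cells, incubate 18 h (37 C, 5% CO2); add calcium dye, 1 h at 37 C; pin-transfer compounds, ATP control or DMSO; read fluorescence 480/540 nm each second for 3 min.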

[6] = p53 small molecule agonists, cell-based qHTS assay with human liver microsomes (AID 1963577);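 also: p53 response element beta-lactamase reporter cells with liver microsomes plus NADPH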
Procedure, shortened: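 Reporter activation was measured by LiveBLAzer fluorescence intensity in p53RE-bla cells, which had been exposed to compounds for 16 h at 37 C alongside 0.5 mg/mL human liver microsomes and 0.5 mg/mL NADPH (final concentrations).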

[7] = p53 small molecule agonists, cell-based qHTS assay with rat liver microsomes (AID 1963578)
Procedure, shortened: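 Compound in DMSO added to p53RE-bla cells 5 h post-plating; rat microsomes/NADPH 0.5 mg/mL final; 16 h, 37 C; LiveBLAzer 2 h RT.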

[8] = p53 small molecule agonists, cell-based qHTS assay with human liver microsomes: qHTS cell viability counter screen (AID 1963579); also: nearly all actives have a fitted effect of over 45% in size
Procedure, shortened: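 HLM-supplemented (0.5 mg/mL final) and NADPH-supplemented (0.5 mg/mL final) p53RE-bla cultures, 4,000 cells per well, were dosed with compounds in DMSO for 16 h at 37 C; luminescent ATP detection (CellTiter-Glo, 30 min, room temperature) quantified surviving cells.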

[9] = p53 small molecule agonists, cell-based qHTS assay with rat liver microsomes: qHTS cell viability counter screen (AID 1963580); also: nearly all actives have a fitted effect of over 45% in size
Procedure, shortened: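 Counter screen for cytotoxicity under metabolic activation: rat liver microsomes and NADPH, 0.5 mg/mL final each, added with compounds to p53RE-bla HCT-116 cells; 16 h at 37 C, then ATP luminescence read.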

[10] = p53 small molecule agonists, cell-based qHTS assay: qHTS cell viability counter screen (AID 1963581); also: nearly all actives have a fitted effect of over 45% in size
Procedure, shortened: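 Viability was counter-screened in parallel with the p53 agonist reporter by measuring intracellular ATP luminescence in the same HCT-116 p53RE-bla wells after 16 h compound treatment at 37 C.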

[11] = p53 small molecule agonists, cell-based qHTS assay (AID 1963582; active = well fitted activation curve with a large enough effect in the signal ratio in the repeat runs, not every such curve was filed as active; the % refers to the signal ratio)
Procedure, shortened: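 Cells carrying a p53-responsive bla reporter are treated with test compounds for 16 h at 37 C; beta-lactamase activity is then detected with LiveBLAzer B/G FRET substrate after 2 h at room temperature.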

[12] = target: 5-hydroxytryptamine receptor 2A (Homo sapiens) (UniProt P28223); test: 5-hydroxytryptamine receptor 2A (HTR2A) small molecule agonists, cell-based qHTS assay (AID 1963587); also: nearly all actives have a fitted effect of over 30% in size
Procedure, shortened: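 HTR2A-CHO cells, plated 18 h at 37 C/5% CO2, dye-loaded 1 h at 37 C; compounds in DMSO added by pin tool (agonist mode). Intracellular calcium flux read as kinetic fluorescence on FDSS over 2 min at 1 s intervals.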

[13] = target: Muscarinic acetylcholine receptor M1 (Homo sapiens) (UniProt P11229); test: Cholinergic receptor muscarinic 1 (CHRM1) small molecule antagonists, cell-based qHTS assay (AID 1963588); also: nearly all actives have a fitted effect of over 40% in size
Procedure, shortened: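 Compounds were tested at 15 concentrations in three independent runs. Dye-loaded CHRM1-CHO cells were exposed 5 min at room temperature before stimulation by acetylcholine added at 50nM. Intracellular calcium was read kinetically on FDSS for 3 min.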

[14] = target: Muscarinic acetylcholine receptor M1 (Homo sapiens) (UniProt P11229); test: Cholinergic receptor muscarinic 1 (CHRM1) small molecule agonists, cell-based qHTS assay (AID 1963589); also: nearly all actives have a fitted effect of over 35% in size
Procedure, shortened: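 Cells were plated and incubated 18 h at 37 C/5% CO2, loaded with calcium dye for 1 h at 37 C, then treated with compounds in DMSO. Fluorescence was recorded kinetically at 1 sec intervals.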

[15] = cAMP Responsive Elements (CRE) small molecule agonists, cell-based qHTS assay (AID 1963590)
Procedure, shortened: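 Cells carrying a CRE-driven beta-lactamase reporter (HEK 293T) are seeded, incubated overnight (18 h), and treated with test compounds for 3 h at 37 C; reporter activity is then detected with a FRET substrate after 2 h at room temperature.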

[16] = cAMP Responsive Elements (CRE) small molecule antagonists, cell-based qHTS assay (AID 1963591; active = well fitted inhibition curve with a large enough effect in the signal ratio in the repeat runs, not every such curve was filed as active; the % refers to the signal ratio)
Procedure, shortened: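 Cells (CRE-bla HEK 293T, DMEM with 10% dialyzed FBS and 25 mM HEPES) are seeded and incubated 18 h. Compounds are added with NKH477 agonist at 0.25 uM final for 3 h, then FRET substrate for 2 h.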

[17] = target: Beta-2 adrenergic receptor (Homo sapiens) (UniProt P07550); test: Adrenergic beta2 receptor (ADRB2) small molecule antagonists, cell-based qHTS assay (AID 1963592); also: series mostly up to about 92 µM; nearly all actives have a fitted effect of over 50% in size
Procedure, shortened: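 Assay format: CHO-ADRB2 cells, 18-20hr seeding at 37C/5% CO2, then compound plus 1nM isoproterenol agonist mix for 0.5hr RT. Homogeneous time-resolved fluorescence cAMP detection after 1hr, expressed as 665/615 nm ratio.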

[18] = target: D(2) dopamine receptor (Homo sapiens) (UniProt P14416); test: Dopamine D2 receptor (DRD2) small molecule agonists, cell-based qHTS assay (AID 1963594); also: nearly all actives have a fitted effect of over 35% in size
Procedure, shortened: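 HEK293 cells stably expressing DRD2 were cultured 24 h at 37 C, then given Ro20-1724 (0.1 mM final) and compounds for 10 min at room temperature. NKH477 (200nM) was then added for 30 min. cAMP was read by HTRF.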

[19] = target: D(2) dopamine receptor (Homo sapiens) (UniProt P14416); test: Dopamine D2 receptor (DRD2) small molecule antagonists, cell-based qHTS assay (AID 1963595; active = well fitted inhibition curve with a large enough effect in the signal ratio in the repeat runs, with a control signal flat; the % refers to the signal ratio)
Procedure, shortened: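 Readout: HTRF cAMP, cAMP-d2 competing with cellular cAMP for anti-cAMP cryptate, read after 1 h. Cells: DRD2-HEK293. Conditions: 0.1 mM Ro20-1724, 12 nM quinpirole, 200 nM NKH477, 30 min RT.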

Measured: Potency

Chain of Beta-2 adrenergic receptor (Homo sapiens) (P07550 whole entry, looked up): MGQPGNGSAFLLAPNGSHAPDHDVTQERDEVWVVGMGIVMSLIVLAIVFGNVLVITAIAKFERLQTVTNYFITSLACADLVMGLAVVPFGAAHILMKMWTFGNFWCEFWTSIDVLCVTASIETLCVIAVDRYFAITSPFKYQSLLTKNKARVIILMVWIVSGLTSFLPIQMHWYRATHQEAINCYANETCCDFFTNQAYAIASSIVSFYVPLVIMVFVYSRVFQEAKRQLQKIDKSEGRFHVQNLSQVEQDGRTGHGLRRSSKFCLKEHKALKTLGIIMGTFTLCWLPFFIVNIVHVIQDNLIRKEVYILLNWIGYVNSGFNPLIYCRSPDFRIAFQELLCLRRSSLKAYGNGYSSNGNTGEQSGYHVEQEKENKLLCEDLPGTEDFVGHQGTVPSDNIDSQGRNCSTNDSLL
Chain of D(2) dopamine receptor (Homo sapiens) (P14416 whole entry, looked up): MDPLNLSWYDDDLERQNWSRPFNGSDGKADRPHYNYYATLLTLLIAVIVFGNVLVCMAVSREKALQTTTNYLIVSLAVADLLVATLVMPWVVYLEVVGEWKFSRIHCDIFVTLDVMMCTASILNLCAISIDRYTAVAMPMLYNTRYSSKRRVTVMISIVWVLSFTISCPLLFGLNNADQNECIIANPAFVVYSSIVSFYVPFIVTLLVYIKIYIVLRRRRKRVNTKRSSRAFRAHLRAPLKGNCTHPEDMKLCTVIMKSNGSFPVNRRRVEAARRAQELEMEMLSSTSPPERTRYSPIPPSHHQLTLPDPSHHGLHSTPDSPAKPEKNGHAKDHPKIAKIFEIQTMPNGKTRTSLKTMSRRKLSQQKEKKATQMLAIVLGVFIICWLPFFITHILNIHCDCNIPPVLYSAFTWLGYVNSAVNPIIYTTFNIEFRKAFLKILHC
Chain of 5-hydroxytryptamine receptor 2A (Homo sapiens) (P28223 whole entry, looked up): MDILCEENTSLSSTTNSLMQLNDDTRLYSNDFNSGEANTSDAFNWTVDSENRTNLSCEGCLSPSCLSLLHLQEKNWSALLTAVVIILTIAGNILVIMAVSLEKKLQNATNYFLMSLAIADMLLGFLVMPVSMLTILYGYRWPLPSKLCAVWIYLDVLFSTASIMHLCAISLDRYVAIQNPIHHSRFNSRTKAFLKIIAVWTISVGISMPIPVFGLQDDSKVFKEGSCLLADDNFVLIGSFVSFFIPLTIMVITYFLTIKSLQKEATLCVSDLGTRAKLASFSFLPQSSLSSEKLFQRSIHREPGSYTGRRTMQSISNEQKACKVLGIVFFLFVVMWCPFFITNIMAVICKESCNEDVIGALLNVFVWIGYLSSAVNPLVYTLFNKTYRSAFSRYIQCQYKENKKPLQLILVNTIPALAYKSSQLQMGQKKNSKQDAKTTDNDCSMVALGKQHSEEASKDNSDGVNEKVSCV
Chain of Gonadotropin-releasing hormone receptor (Homo sapiens) (P30968 whole entry, looked up): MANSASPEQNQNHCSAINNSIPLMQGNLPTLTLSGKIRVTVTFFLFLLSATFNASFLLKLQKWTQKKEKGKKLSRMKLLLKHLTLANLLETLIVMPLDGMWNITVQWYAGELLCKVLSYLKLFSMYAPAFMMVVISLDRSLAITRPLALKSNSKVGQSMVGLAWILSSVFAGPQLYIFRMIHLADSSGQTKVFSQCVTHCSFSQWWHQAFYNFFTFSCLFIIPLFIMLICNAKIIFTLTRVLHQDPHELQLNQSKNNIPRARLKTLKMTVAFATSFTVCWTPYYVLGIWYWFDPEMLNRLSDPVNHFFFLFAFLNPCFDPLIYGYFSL
Chain of KiSS-1 receptor (Homo sapiens) (Q969F8 whole entry, looked up): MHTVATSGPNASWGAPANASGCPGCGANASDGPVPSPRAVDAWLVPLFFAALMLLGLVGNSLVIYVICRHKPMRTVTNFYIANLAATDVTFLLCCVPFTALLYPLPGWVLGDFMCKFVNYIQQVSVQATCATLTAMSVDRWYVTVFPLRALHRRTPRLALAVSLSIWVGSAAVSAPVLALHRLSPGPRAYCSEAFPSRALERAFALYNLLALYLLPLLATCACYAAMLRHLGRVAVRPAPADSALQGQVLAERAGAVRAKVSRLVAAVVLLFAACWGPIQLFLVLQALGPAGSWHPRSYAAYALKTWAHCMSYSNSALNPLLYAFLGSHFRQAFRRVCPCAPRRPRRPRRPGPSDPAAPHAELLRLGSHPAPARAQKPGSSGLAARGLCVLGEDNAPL
Chain of Muscarinic acetylcholine receptor M1 (Homo sapiens) (P11229 whole entry, looked up): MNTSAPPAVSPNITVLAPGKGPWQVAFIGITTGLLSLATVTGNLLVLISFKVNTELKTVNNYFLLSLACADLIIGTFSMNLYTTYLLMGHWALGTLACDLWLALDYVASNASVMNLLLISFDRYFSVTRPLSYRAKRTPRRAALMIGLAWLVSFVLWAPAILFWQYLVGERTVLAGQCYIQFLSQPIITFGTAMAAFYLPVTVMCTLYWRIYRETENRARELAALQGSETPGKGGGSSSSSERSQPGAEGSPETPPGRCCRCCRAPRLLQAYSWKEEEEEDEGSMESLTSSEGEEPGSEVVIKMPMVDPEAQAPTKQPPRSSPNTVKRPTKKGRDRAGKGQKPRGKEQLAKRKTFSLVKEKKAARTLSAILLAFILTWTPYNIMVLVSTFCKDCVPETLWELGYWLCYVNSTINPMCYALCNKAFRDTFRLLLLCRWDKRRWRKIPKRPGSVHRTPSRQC

C=C(C)C(=O)OCCN(C)C
inactive: all assays above

Cc1cc(NC(=O)C2=C(O)c3ccccc3S(=O)(=O)N2C)no1
inactive: all assays above

O=C(CO)[C@@H](O)[C@H](O)[C@H](O)CO
not listed: [18]
inactive: all other assays above

CC(C)(C)c1nnc(NS(=O)(=O)c2ccccc2)s1
not listed: [16] | [18]
inactive: all other assays above

C=CCSCC1Nc2cc(Cl)c(S(N)(=O)=O)cc2S(=O)(=O)N1 (centres undefined)
not listed: [17]
inactive: all other assays above

CCCCCCCCCCCCSC
inactive: all assays above

CC(=O)OC1CCCCC1
inactive: all assays above
